Assay results taken from PubChem BioAssay (EPA / NIEHS).
Values joined by “and” are separate entries in the source; they are usually repeats but may differ in a detail not shown here. Identical values can stand only once. Results filed as inconclusive are left out. Active and inactive are the calls of the source. The calls were made as follows, unless noted: active = hit-call score of the fitted dose curve at least 0.9, where 1 is the maximum; inactive = score below 0.9.

Tests used:
[1] = ACEA_ER_80hr: ACEA Biosciences xCELLigence Real-Time Cell Analysis on Estrogen Receptor Agonism for Proliferation (AID 2282667; active = hit-call score of the fitted dose curve at least 0.9, where 1 is the maximum); details: T47D proliferation, impedance (xCELLigence), 80 h
Method in brief: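 Estrogen-driven proliferation is captured as electrode impedance in T47D cells 80 h after compound addition. Test articles ran at 8 concentrations, 1:4 dilutions from 100 uM final, in two replicate plates.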

[2] = APR_HepG2_NuclearSize_24hr: Apredica 24-hour HepG2 Assay for Nuclear Size (AID 2282907); details: high-content imaging, actives raise or lower the signal
Method in brief: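 After fixation and permeabilization, 24-hr-treated HepG2 cells were stained with Hoechst 33342 and imaged on an ArrayScan (20x). Doses spanned 0.39–200 uM in duplicate. Nuclear diameter changes in either direction were fitted relative to 0.5% DMSO controls.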

[3] = APR_HepG2_CellLoss_24hr: Apredica 24-hour HepG2 Assay for Cell Loss (AID 2282908); details: high-content imaging;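 as to AC50: fit in both directions so a hit may be cell loss or gain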
Method in brief: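 Duplicate wells received compound at ten concentrations (0.39–200 uM; final DMSO 0.5% v/v). After fixation with formaldehyde, nuclei stained with Hoechst 33342 were imaged at 20x. Loss or gain of cell count was fitted relative to DMSO controls.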

[4] = APR_HepG2_MicrotubuleCSK_24hr: Apredica 24-hour HepG2 Assay for Microtubule CSK Stabilty (AID 2282909); details: HepG2 microtubule cytoskeleton imaging, actives raise or lower the signal
Method in brief: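 Microtubule stability is scored from tubulin immunofluorescence in fixed HepG2 cells imaged at 20x. Cells receive ten compound concentrations up to 200 uM for 24 h; taxol and DMSO serve as positive and negative controls.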

[5] = APR_HepG2_MitoticArrest_24hr: Apredica 24-hour HepG2 Assay for Mitotic Arrest (AID 2282910); details: high-content imaging, actives raise or lower the signal
Method in brief: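 High-content imaging of fixed HepG2 cells labeled with Hoechst 33342 and anti-phospho-histone H3, after 24 h treatment. Ten concentrations 0.39 to 200 uM in duplicate, final DMSO 0.5%; changes fitted both directions relative to DMSO.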

[6] = APR_HepG2_MitoMembPot_24hr: Apredica 24-hour HepG2 Assay for Mitochondrial Membrane Potential (AID 2282911); details: imaging, actives raise or lower the signal
Method in brief: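 Mitochondrial dye uptake (MitoTracker Red CMXRos, 250 nM, 30 min pre-fixation) in HepG2 after 24 hr compound exposure, 0.39–200 uM; ArrayScan images at 20x, activity fitted in both directions relative to DMSO.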

[7] = APR_HepG2_MitoMass_24hr: Apredica 24-hour HepG2 Assay for Mitochondrial Mass (AID 2282912); details: high-content imaging, actives raise or lower the signal
Method in brief: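 Readout: fluorescence of MitoTracker Red CMXRos (250 nM, added 30 min pre-fixation) in fixed HepG2 cells imaged by HCS. Exposure lasted 24 hr at 0.39–200 uM; increases and decreases were both fitted relative to DMSO.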

[8] = APR_HepG2_p53Act_24hr: Apredica 24-hour HepG2 Assay for p53 Activation (AID 2282913); details: high-content imaging, actives raise or lower the signal;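 also: p53 protein immunofluorescence averaged per cell in HepG2 with Hoechst nuclei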
Method in brief: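 Following 24 hr dosing of HepG2 at 0.39–200 uM, the cells undergo formaldehyde fixation, Triton permeabilization and multiplexed antibody labeling that includes p53 (Cy5). Signal from the imaging is referenced to DMSO solvent controls.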

[9] = APR_HepG2_CellCycleArrest_72hr: Apredica 72-hour HepG2 Assay for Cell Cycle Arrest (AID 2282914); details: high-content imaging, actives raise or lower the signal
Method in brief: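 Using multiplexed high-content imaging, HepG2 nuclei stained with Hoechst 33342 (2 ug/mL) were analysed for DNA content after fixation and permeabilization. Treatment lasted 72 hr across 0.39–200 uM in duplicate with final DMSO 0.5% v/v; DMSO served as negative control.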

NC(=O)N(O)[C@@H]1C=C[C@H](Oc2cccc(Oc3ccc(F)cc3)c2)C1
outcome [1]: inactive | outcome [2]: inactive | AC50 [3]: 107 µM (active) | AC50 [4]: 93 µM (active) | outcome [5]: inactive | AC50 [6]: 32.9 µM (active) | outcome [7]: inactive | AC50 [8]: 105 µM (active) | outcome [9]: inactive

CC[C@H](C)[C@@H](C(=O)O)n1sc2ccccc2c1=O
outcome [1]: inactive | outcome [2]: inactive | outcome [3]: inactive | outcome [4]: inactive | outcome [5]: inactive | AC50 [6]: 100 µM (active) | outcome [7]: inactive | outcome [8]: inactive | outcome [9]: inactive

CCCCCCCC(=O)O
outcome [1]: inactive | outcome [2]: inactive | outcome [3]: inactive | outcome [4]: inactive | outcome [5]: inactive | AC50 [6]: 0.0327 µM (active) | outcome [7]: inactive | outcome [8]: inactive | outcome [9]: inactive

CCCCCCC(=O)O
outcome [1]: inactive | outcome [2]: inactive | outcome [3]: inactive | outcome [4]: inactive | outcome [5]: inactive | outcome [6]: inactive | outcome [7]: inactive | outcome [8]: inactive | outcome [9]: inactive

O=C(O)Cc1cc(I)c(Oc2cc(I)c(O)c(I)c2)c(I)c1
outcome [1]: inactive | outcome [2]: inactive | outcome [3]: inactive | outcome [4]: inactive | outcome [5]: inactive | outcome [6]: inactive | outcome [7]: inactive | AC50 [8]: 72.2 µM (active) | AC50 [9]: 72.5 µM (active)

CC(C)(C)c1cccc(C(C)(C)C)c1O
outcome [1]: inactive | outcome [2]: inactive | AC50 [3]: 111 µM (active) | outcome [4]: inactive | outcome [5]: inactive | AC50 [6]: 110 µM (active) | AC50 [7]: 96.1 µM (active) | AC50 [8]: 100 µM (active) | AC50 [9]: 112 µM (active)

CC(C)(C)CC(C)(C)c1ccc(O)c(-n2nc3ccccc3n2)c1
outcome [1]: inactive | outcome [2]: inactive | AC50 [3]: 57.1 µM (active) | outcome [4]: inactive | AC50 [5]: 48.9 µM (active) | AC50 [6]: 50.6 µM (active) | outcome [7]: inactive | AC50 [8]: 62.6 µM (active) | AC50 [9]: 26.2 µM (active)

CN(C)C=O
outcome [1]: inactive | outcome [2]: inactive | outcome [3]: inactive | outcome [4]: inactive | outcome [5]: inactive | outcome [6]: inactive | outcome [7]: inactive | outcome [8]: inactive | outcome [9]: inactive

Cc1cc(CCN2CCN(c3nsc4ccccc34)CC2)cc2c1NC(=O)CC2(C)C
outcome [1]: inactive | outcome [2]: inactive | AC50 [3]: 28.6 µM (active) | outcome [4]: inactive | AC50 [5]: 15.7 µM (active) | outcome [6]: inactive | AC50 [7]: 22.2 µM (active) | AC50 [8]: 18.2 µM (active) | outcome [9]: inactive

OC1CCC(C2CCCCC2)CC1 (stereo unspecified)
outcome [1]: inactive | outcome [2]: inactive | outcome [3]: inactive | outcome [4]: inactive | outcome [5]: inactive | outcome [6]: inactive | outcome [7]: inactive | outcome [8]: inactive | outcome [9]: inactive

CCN(CC)CCNc1ccc(CNC=O)c2sc3ccc(OC)cc3c(=O)c12
outcome [1]: inactive | outcome [2]: inactive | AC50 [3]: 60.2 µM (active) | outcome [4]: inactive | AC50 [5]: 7.05 µM (active) | outcome [6]: inactive | AC50 [7]: 32.6 µM (active) | AC50 [8]: 2.62 µM (active) | AC50 [9]: 6.28 µM (active)

c1ccc2c(c1)ccc1ccccc12
outcome [1]: inactive | outcome [2]: inactive | outcome [3]: inactive | outcome [4]: inactive | outcome [5]: inactive | outcome [6]: inactive | outcome [7]: inactive | outcome [8]: inactive | outcome [9]: inactive

CCCCC[C@H](O)CC(=O)CCc1ccc(O)c(OC)c1
outcome [1]: inactive | outcome [2]: inactive | outcome [3]: inactive | outcome [4]: inactive | outcome [5]: inactive | outcome [6]: inactive | outcome [7]: inactive | outcome [8]: inactive | outcome [9]: inactive

c1ccc2c(c1)Cc1ccccc1-2
outcome [1]: inactive | outcome [2]: inactive | outcome [3]: inactive | outcome [4]: inactive | outcome [5]: inactive | outcome [6]: inactive | outcome [7]: inactive | outcome [8]: inactive | outcome [9]: inactive

OCCC(F)(F)C(F)(F)C(F)(F)C(F)(F)C(F)(F)C(F)(F)F
outcome [1]: inactive | outcome [2]: inactive | outcome [3]: inactive | outcome [4]: inactive | outcome [5]: inactive | outcome [6]: inactive | outcome [7]: inactive | outcome [8]: inactive | outcome [9]: inactive

N#C[C@@H]1CC(F)(F)CN1C(=O)CNC1CC2CCC(C1)N2c1ncccn1 (stereo partly specified)
AC50 [1]: 4 µM (active) | outcome [2]: inactive | outcome [3]: inactive | outcome [4]: inactive | outcome [5]: inactive | outcome [6]: inactive | outcome [7]: inactive | outcome [8]: inactive | outcome [9]: inactive

CCCCCCCCCCCCCCCS(=O)(=O)Oc1ccccc1
outcome [1]: inactive | outcome [2]: inactive | outcome [3]: inactive | outcome [4]: inactive | outcome [5]: inactive | outcome [6]: inactive | outcome [7]: inactive | outcome [8]: inactive | outcome [9]: inactive

C#C[C@]1(O)CC[C@H]2[C@@H]3CCC4=CC(=O)CC[C@@H]4[C@H]3CC[C@@]21C
AC50 [1]: 3.95 nM (active) and 5.39 nM (active) and 91.8 nM (active) | outcome [2]: inactive | outcome [3]: inactive | outcome [4]: inactive | outcome [5]: inactive | outcome [6]: inactive | outcome [7]: inactive | outcome [8]: inactive | outcome [9]: inactive

CN1CCN(c2ccccc2/C=C2\SCCN(c3ccc(Cl)c(Cl)c3)C2=O)CC1
outcome [1]: inactive | AC50 [2]: 11.2 µM (active) | AC50 [3]: 24 µM (active) | AC50 [4]: 80.7 µM (active) | AC50 [5]: 7.46 µM (active) | AC50 [6]: 53.6 µM (active) | outcome [7]: inactive | AC50 [8]: 23.5 µM (active) | outcome [9]: inactive

CCCCCCCCCCCCN1CCCC1=O
outcome [1]: inactive | AC50 [2]: 75.3 µM (active) | AC50 [3]: 47.4 µM (active) | outcome [4]: inactive | AC50 [5]: 68.7 µM (active) | outcome [6]: inactive | AC50 [7]: 51 µM (active) | outcome [8]: inactive | AC50 [9]: 42.6 µM (active)

Cc1oc(-c2ccccc2)nc1CCOc1ccc(C[C@H](Nc2ccccc2C(=O)c2ccccc2)C(=O)O)cc1
outcome [1]: inactive | outcome [2]: inactive | AC50 [3]: 84.9 µM (active) | outcome [4]: inactive | AC50 [5]: 84.9 µM (active) | AC50 [6]: 109 µM (active) | outcome [7]: inactive | AC50 [8]: 107 µM (active) | AC50 [9]: 82.7 µM (active)

Nc1cccc2c(N)cccc12
outcome [1]: inactive | outcome [2]: inactive | AC50 [3]: 51.8 µM (active) | outcome [4]: inactive | AC50 [5]: 70.1 µM (active) | outcome [6]: inactive | outcome [7]: inactive | AC50 [8]: 96.2 µM (active) | outcome [9]: inactive

O=C(OCCOCCOC(=O)c1ccccc1)c1ccccc1
outcome [1]: inactive | outcome [2]: inactive | outcome [3]: inactive | outcome [4]: inactive | outcome [5]: inactive | outcome [6]: inactive | outcome [7]: inactive | outcome [8]: inactive | outcome [9]: inactive

CC1=C(/C=C/C(C)=C/C=C/C(C)=C/C(=O)O)C(C)(C)CCC1
AC50 [1]: 0.00133 µM (active) | AC50 [2]: 114 µM (active) | AC50 [3]: 103 µM (active) | outcome [4]: inactive | AC50 [5]: 109 µM (active) | AC50 [6]: 83.2 µM (active) | AC50 [7]: 92.6 µM (active) | outcome [8]: inactive | outcome [9]: inactive

O=C(/C=C/c1ccc(O)cc1)CC(=O)/C=C/c1ccc(O)cc1
outcome [1]: inactive | AC50 [2]: 68.6 µM (active) | outcome [3]: inactive | outcome [4]: inactive | AC50 [5]: 24.6 µM (active) | outcome [6]: inactive | AC50 [7]: 61 µM (active) | outcome [8]: inactive | outcome [9]: inactive

CC#C[C@]1(O)CC[C@H]2[C@@H]3CCC4=CC(=O)CCC4=C3[C@@H](c3ccc(N(C)C)cc3)C[C@@]21C
AC50 [1]: 132 nM (active) and 56 nM (active) and 36.7 nM (active) | outcome [2]: inactive | outcome [3]: inactive | outcome [4]: inactive | outcome [5]: inactive | outcome [6]: inactive | outcome [7]: inactive | outcome [8]: inactive | outcome [9]: inactive

O=C(O)c1ccccc1C(c1ccc(O)cc1)c1ccc(O)cc1
outcome [1]: inactive | outcome [2]: inactive | outcome [3]: inactive | outcome [4]: inactive | outcome [5]: inactive | outcome [6]: inactive | outcome [7]: inactive | AC50 [9]: 100 µM (active)

Oc1cc2ccccc2c2ccccc12
outcome [1]: inactive | outcome [2]: inactive | AC50 [3]: 13.1 µM (active) | AC50 [4]: 55 µM (active) | AC50 [5]: 7.13 µM (active) | AC50 [6]: 43.1 µM (active) | AC50 [7]: 97.7 µM (active) | AC50 [8]: 3.2 µM (active) | outcome [9]: inactive
